# Only some compounds are listed: those with a hit (about 10% of all), similar ones and a draw of the others.
# PNC assembly inh: High Content Assay for Compounds that inhibit the Assembly of the Perinucleolar Compartment. PC3M PTB-GFP, PNC prevalence imaging, 16 h; stronger effect = lower value. activity change (PNC), negative = inhibition, % at 10 µM. 140,000 compounds, 3.1% hits. AID 2417, 2010;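 active = readout at or below -70, meaning at least 70% loss of cells showing the perinucleolar compartment, a nuclear body marking cancer cells; inconclusive = readout between -30 and a set limit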;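 note: plate controls were DMSO wells for no effect and camptothecin positive control wells for full effect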
#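 PC3M cells stably expressing PTB-GFP, 750–1000 cells/well, treated 16 h at 37 °C with compound (23 nl of library stock), in duplicate. After paraformaldehyde fixation and Hoechst stain, imaged at 20x; PNC prevalence scored by image analysis.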
# HPGD inh: qHTS Assay for Inhibitors of HPGD (15-Hydroxyprostaglandin Dehydrogenase); 15-hydroxyprostaglandin dehydrogenase [NAD(+)] (Homo sapiens), P15428; 150,000 compounds, 4.3% hits; Potency, µM, for inactives: top-dose activity change, negative = inhibition, hits mostly inhibitors; purified HPGD, NADH fluorescence kinetic, PGE2 substrate; AID 894, 2007; active = well fitted inhibition curve with a large enough effect, not every such curve was filed as active; inconclusive = small, poorly fitted or top-dose-only effect, or another doubt; inactive = no such curve, though single readings can be large or run the other way; note: potency is the fitted concentration of half-maximal effect
#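 NADH formation kinetics: reaction with 30 uM PGE2 and 1 mM NAD+ (final), 20 nM enzyme, Tris-HCl pH 8 with Tween 20, after 15 min compound preincubation at room temperature. Fluorescence change, last versus first of five reads.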
# ALDH1A1 inh: qHTS Assay for Inhibitors of Aldehyde Dehydrogenase 1 (ALDH1A1); Aldehyde dehydrogenase 1A1 (Homo sapiens), P00352; Purified ALDH1A1, NADH fluorescence, propionaldehyde substrate; AID 1030, 2008; Potency, µM (doses to about 75.3 µM), for inactives: at the top dose activity, negative = inhibition, usual class: inhibitors; 220,000 compounds, 7.3% hits; active = well fitted inhibition curve with a large enough effect, not every such curve was filed as active; inconclusive = small, poorly fitted or top-dose-only effect, or another doubt; inactive = no such curve, though single readings can be large or run the other way;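 note: potency is the fitted concentration of half-maximal effect; plate controls were no enzyme wells and a reference inhibitor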
# 12-hLO inh: qHTS Assay for Inhibitors of 12-hLO (12-human lipoxygenase). Polyunsaturated fatty acid lipoxygenase ALOX12 (Homo sapiens), P18054. purified 12-hLO, xylenol orange hydroperoxide absorbance. Potency, µM (highest dose often 57.1 µM), inactives show at the highest dose activity change, negative = inhibition, hits mostly inhibitors. 150,000 compounds, 0.12% hits. AID 1452, 2008; note: potency is the fitted concentration of half-maximal effect; nearly all actives have a fitted effect of over 55% in size
# Target sequence (P18054 whole entry, looked up): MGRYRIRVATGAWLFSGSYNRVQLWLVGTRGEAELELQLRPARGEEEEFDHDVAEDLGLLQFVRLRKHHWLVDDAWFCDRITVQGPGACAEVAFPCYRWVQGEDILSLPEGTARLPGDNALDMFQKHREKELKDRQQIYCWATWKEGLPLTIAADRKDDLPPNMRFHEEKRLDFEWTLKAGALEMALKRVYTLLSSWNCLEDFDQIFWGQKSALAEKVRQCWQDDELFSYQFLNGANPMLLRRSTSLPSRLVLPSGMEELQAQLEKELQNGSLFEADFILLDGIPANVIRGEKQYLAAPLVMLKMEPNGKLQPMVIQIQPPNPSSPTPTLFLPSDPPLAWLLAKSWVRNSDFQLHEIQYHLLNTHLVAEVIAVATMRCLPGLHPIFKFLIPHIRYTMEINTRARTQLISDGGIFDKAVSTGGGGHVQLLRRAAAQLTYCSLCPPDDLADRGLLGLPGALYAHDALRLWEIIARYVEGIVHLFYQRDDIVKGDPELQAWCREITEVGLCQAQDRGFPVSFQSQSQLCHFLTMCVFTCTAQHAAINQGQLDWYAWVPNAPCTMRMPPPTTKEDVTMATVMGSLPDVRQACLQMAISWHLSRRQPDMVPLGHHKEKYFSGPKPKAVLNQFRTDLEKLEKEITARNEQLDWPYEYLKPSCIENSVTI
#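 Hydroperoxide formation by human 12-lipoxygenase from 40 uM arachidonic acid was followed colorimetrically via ferric-xylenol orange complex, using the 573/405 nm absorbance ratio. Enzyme concentration was 150 nM, with 30 min reaction at room temperature.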
# GLA spleen mod: qHTS Assay for Inhibitors and Activators of Human alpha-Galactosidase From Spleen Homogenate; Alpha-galactosidase A (Homo sapiens), P06280; human spleen homogenate, 4MU-alpha-Gal fluorescence, 40 min; AID 2107, 2009; Potency, µM (titrated, usually from 80 µM), without a hit: at the top dose activity change, negative = inhibition, usual class: inhibitors; 240,000 compounds, 0.008% hits;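 note: potency is the fitted concentration of half-maximal effect; 0% = enzyme with vehicle and -100% = no enzyme basal signal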
#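 Human spleen homogenate (1 ug) was the enzyme source, with 4-methylumbelliferyl-alpha-D-galactopyranoside (1 mM final) in pH 5.0 citrate buffer with 0.01% Tween-20. Compounds were titrated; after 40 min at 37C, NaOH/glycine stop, 4-MU fluorescence read; AC50 from Hill fits.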
# GLA inh pH 4.5: qHTS Assay for Inhibitors of Human alpha-Galactosidase at pH 4.5; Alpha-galactosidase A (Homo sapiens), P06280; purified enzyme, 4-MU-alpha-Gal fluorescence, pH 4.5; activity change, negative = inhibition, % at 105 µM; 230,000 tested, under 10 active; AID 1467, 2008;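 note: 0% = full activity with enzyme and -100% = basal without enzyme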
# * marks the source's active call; other numbers are inactive results; ? = inconclusive; . = not tested or not shown; [ ] = another dose, or the depositor's remark. Unless noted, calls come from the whole dose curve; as a rule, active = well fitted curve in the direction sought with a large enough effect; inconclusive = small, poorly fitted or top-dose-only effect, or another doubt; inactive = no such curve, though single readings can be large; an effect the other way counts as inactive or inconclusive. Unless noted, % is set by controls: 0 for no effect and ±100 for the full control effect.
SMILES,PNC assembly inh,HPGD inh,ALDH1A1 inh,12-hLO inh,GLA spleen mod,GLA inh pH 4.5
S=c1[nH]nc(CSc2nc3ccccc3s2)o1,23,-26%,18µM*,-3%,4%,-5
CCOC(=O)/C(=N/Nc1ccc(C)cc1)S(=O)(=O)c1ccc(Cl)cc1,25,-11%,?,-15%,1%,-8
NC(=S)NNc1cccc2cccnc12,.,.,3.5µM*,.,6%,-1
COc1ccc(CCNC(=O)C(=O)NCc2ccc(C)cc2)cc1OC,?,-11%,3.2µM*,3%,15%,-2
Cc1cc(=O)oc2cc(OCC(=O)c3ccc4c(c3)NC(=O)CO4)ccc12,.,.,?,.,3%,10
O=C1CC[C@](CCc2nc3ccccc3[nH]2)(c2ccccc2)C(=O)N1,.,-3%,20%[13.5 µM],1%[11.4 µM],.,.
O=C(Nc1ccc(Cl)cc1)N1CCN(c2ccccc2)CC1,?,5%,2%,-4%,-5%,-5
FC(F)(F)c1ccccc1-c1nccc(NCCN2CCOCC2)n1,.,.,15%,.,3%,.
Cn1c(=NC(=O)CCl)sc2ccccc21,?,-12%,0.71µM*,-2%,2%,15
COc1ccc(N/N=C(C)/C(=N/O)C(=O)Nc2ccccc2)cc1,.,.,14µM*,.,6%,-12
N[C@@H]1C=CC=C(C(=O)O)C1,.,.,.,-1%,.,.
CCCNC(=O)N(C)c1nncnc1C(=O)NC,-100*,-16%,-9%,-8%,4%,-3
CCCCC(C)/C=C(C)/C=C(\C)C(=O)NC1=CC(O)(/C=C/C=C/C=C/C(=O)NC2=C(O)CCC2=O)C2OC2C1=O (centres undefined),.,.,.,.,-11%,.
CC(S)C(=O)NCC(=O)O (centres undefined),.,-7%,18µM*,0%[0.00818 µM],6%,-8
CCOc1ccc(-n2cnnn2)cc1S(=O)(=O)Nc1c(C)cccc1C,?,14µM*,6%,0%,-4%,-4
COCCSc1ncnc2c1oc1nc3c(cc12)COC(C)(C)C3,.,.,6.3µM*,.,9%,3
COc1ccc(-n2c(SCC(N)=O)nnc2-c2ccc(NS(=O)(=O)c3ccc(C)cc3)cc2)cc1,-17,22µM*,?,-16%,3%,-24
N#Cc1c(-c2ccccc2)nc(SCC(=O)Nc2ccccc2F)[nH]c1=O,48,16µM*,?,1%,3%,2
COc1ccc(CCNC(=O)C2CCN(S(C)(=O)=O)CC2)cc1OC,-10,0%,9%,-1%,-11%,7
CC(CC(=O)O)Nc1ccccc1O (centres undefined),.,.,-4%,.,3%,-12
O=S(=O)(c1ccc(Cl)s1)N1CCc2ccccc2C1,16,-14%,-7%,-5%,-2%,1
O=C(O)CCCn1nc(C(F)(F)F)c2c1CCCCC2,-92*,-16%,?,-4%,6%,-9
Cc1ccc(-n2cccc2/C=C2/C(=N)N3C(=NC2=O)SN=C3S(C)(=O)=O)cc1Cl,0,-15%,18µM*,-8%,4%,-19
CC[C@H](C)[C@H](NC(=O)CNC(=O)[C@@H](NC(=O)[C@@H](NC(=O)[C@H](Cc1ccc(O)cc1)NC(=O)[C@H](CC(C)C)NC(=O)[C@H](C)NC(=O)[C@H](CCC(N)=O)NC(=O)CNC(=O)[C@@H]1CCCN1C(=O)CNC(=O)[C@H](Cc1ccccc1)NC(=O)[C@H](Cc1cnc[nH]1)NC(=O)[C@@H](NC(=O)CNC(=O)[C@H](CCCNC(=N)N)NC(=O)[C@H](CCCNC(=N)N)NC(=O)[C@@H](NC(=O)[C@H](CC(N)=O)NC(=O)[C@@H](N)CS)[C@@H](C)O)[C@@H](C)CC)[C@@H](C)O)[C@@H](C)O)C(=O)O,.,.,.,.,-16%,.
CC(C)C(=O)NC(=S)N1CCc2ccccc21,5,-13%,-5%,3%,-2%,-7
SMILES,PNC assembly inh,HPGD inh,ALDH1A1 inh,12-hLO inh,GLA spleen mod,GLA inh pH 4.5
Cc1cc2oc(=O)cc(Cn3ncc(Cl)c(Cl)c3=O)c2cc1Cl,.,.,0.079µM*,.,2%,-2
O=C(O)c1ccc(-n2nnnc2SCc2ccccc2F)cc1,-11,16µM*,?,7%,-6%,0
CC(C)NC(=O)N1CCC2(CC1)CCN(C(=O)c1ccncc1)CC2,.,-6%,-5%,2%,2%,.
CCc1ccc(C(=O)NC(=S)Nc2ccc(N3CCOCC3)cc2)cc1,.,.,11µM*,.,5%,-22
O=C(CCn1c(=O)oc2ccccc21)NCc1ccc2c(c1)OCO2,18,-12%,16µM*,-1%,6%,6
Oc1cccc(/C=N/Nc2ncnc3c2ncn3Cc2ccccc2)c1,-25,22µM*,4%,1%,3%,-12
COc1ccc(N(CN2C(=O)c3ccccc3C2=O)C(=O)C(C)C)cc1,?,-7%,11µM*,1%,0%,-3
CCOC(=O)c1sc2ncn(/N=C/N(C)C)c(=O)c2c1C,-86*,-12%,0%,1%,-2%,-2
CCOC(=O)c1oc2ccccc2c1CN1CCCCC1,.,.,-4%,.,3%,2
Cc1ccccc1CNS(=O)(=O)c1ccc2c(c1)OCCO2,-119*,25µM*,-11%,1%,2%,-5
COc1ccc(Br)cc1CN(C)C(C)C(=O)Nc1cccc(C(C)=O)c1 (centres undefined),.,.,10µM*,.,3%,-7
N#Cc1cccc(CS(=O)(=O)c2nnnn2C2CCCCC2)c1,.,-10%,25µM*,.,7%,-6
CCOC(=O)N1CCN(Cc2nc3c(c(=O)n(C)c(=O)n3C)n2Cc2cc(C)ccc2C)CC1,?,-4%,0.89µM*,7%,-2%,3
O=C(CC1C(=O)NCCN1CC1CCCCC1)NCc1ccc(Cl)cc1 (centres undefined),.,.,20µM*,.,3%,-6
Cc1cc(Nc2cc(Cl)cc(Cl)c2)nc(N)n1,.,.,-6%,.,-10%,-6

# Screens: PubChem BioAssay, National Center for Advancing Translational Sciences (NCATS)
